The results in this text go back to PubChem BioAssay (NCI).

SMILES strings stand for the structures. The panel holds about 83,000 compounds, 20% with a hit somewhere; the sample as a whole holds those more often.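 Activity criterion: percent growth below 10, measured after cells in 96-well plates were exposed to a single compound concentration for 48 hours.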 Unmarked numbers belong to inactive results. Calls of active or inactive are those of the source.

For the assay, the system named is HL-60(TB) leukemia. The assay is described as follows: NCI-60 one-dose screen, 48 h (100 = growth as untreated, 0 = no growth, -100 = all killed). The note with it: 10 µM unless noted.
For `COc1ccc(-c2csc(C3=C(O)CN(C(C)C)C3=N)n2)cc1OC`, the growth was 76.4%. To `O=C1CNc2cc(Cl)ccc2N1` belongs 99.7%; to `CN1C/C=C\CCOc2cccc(c2)-c2ccnc(n2)Nc2cccc(c2)C1`, -51.9% (active). As to `O=C(O)[C@@H]1[C@H]2C[C@H]3c4[nH]c5ccccc5c4CCN3C[C@@H]2CC[C@@H]1O`, the growth was 128%. To `COc1ccc2c(c1)C(Br)=C(CCO)C2c1ccccc1` (stereo not given) belongs 1.04% (active); to `NCCCNc1nc2ccccc2c2c(=O)c3cc(C(F)(F)F)ccc3sc12`, -23% (active); to `O=C(/C=C/c1ccc(Cl)cc1)c1cccc(OCCCOc2cccc(C(=O)/C=C/c3ccc(Cl)cc3)c2)c1`, 96.2%.

As for `NC(=S)NN=C1CCCCC1`, the growth is 74.1%. For `Cc1cc(N2CCN(c3ccnc4cc(Cl)ccc34)CC2)nc(NC2CCCCC2)n1` the value was -54.1% (active). For `Cc1ccc(C(=O)C2C(=O)C3CCC2C3)cc1` (stereo not given) the value was 98.3%. `CC[C@@H](C(=O)[C@@H](C)[C@@H](O)[C@H](C)[C@@H]1O[C@@H]([C@@H](CC)C(=O)ONC(=O)c2ccccc2O)CC[C@@H]1C)C1O[C@]2(C=CC(=O)[C@]3(CC[C@@](C)([C@H]4CC[C@](O)(CC)[C@H](C)O4)O3)O2)[C@H](C)C[C@@H]1C` (stereo not given in full): the growth was -45.7% (active). For `CCC1(C2CCCC2)NC(=O)NC1=O` (stereo not given) the value was 90.9%; for `COc1ccc(C(=O)/C=C/c2cc(-c3cc(OC)c(OC)c(OC)c3)n[nH]2)cc1`, 23.2%.

For `CCc1nc(N)nc(N)c1-c1ccc(Cl)cc1`, the growth was 51.3%. To `CCSC(SCC)c1ccc(Cl)cc1` belongs 116%.
